# Compound activity from PubChem.
# Many of the other results were omitted from the sample, so hits are more common in it than they were.
# Methyltransferases: Primary Screen for Target Class Profiling of Small Molecule Inhibitors of Methyltransferases. AID 1745853, 2022. purified enzyme, MTase-Glo SAH luminescence; active compounds read low. 25,000 tested, 3.9% active. calls only at 40 µM; call rule not given here
#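 Each enzyme was reacted with SAM and its substrate, with compounds tested once at 40 uM; SAH formed was read by MTase-Glo luminescence.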
# MTase-Glo counter: Counterscreen for Target Class Profiling of Small Molecule Inhibitors of Methyltransferases. shares compounds with Methyltransferases. MTase-Glo coupled enzymes, SAH conversion luminescence, no MTase. 180 tested, 6% active. Potency, µM (top dose mostly 57.3 µM), without a hit: top-dose activity change, negative = inhibition, hits mostly inhibitors; active means well fitted inhibition curve with a large enough effect; inconclusive means small, poorly fitted or top-dose-only effect; further: potency means the concentration at half of the fitted maximal effect
# * = called active by the depositor; i = inactive; ? = inconclusive; + = active, no number; [ ] = another dose, or the depositor's remark. On the % scale 0 is the no-effect control and ±100 the full control effect.
SMILES,Methyltransferases,others
O=C(Cn1nc2n(Cc3ccccc3)c(=O)c3ccccc3n2c1=O)NCc1ccccc1,i,
Cc1ccc(CNC(=O)C2(C)Cn3nc(C(=O)NCCN4CCCCC4)cc3C(=O)N2C)cc1 (stereo unspecified),i,
CN1C(=O)c2cc(C(=O)N3CCN(c4ccccc4)CC3)nn2CC1(C)C(=O)NCc1ccccc1 (stereo unspecified),i,
CCOc1cc2oc(=O)cc(-c3ccccc3)c2cc1Cl,i,
O=C(CSc1nnc2n(CCc3ccccc3)c(=O)c3ccccc3n12)Nc1ccc(Cl)cc1,i,
CCCn1c(=O)c2ccc(C(=O)NCC(C)C)cc2n2c(SCC(=O)Nc3ccc(F)cc3)nnc12,i,
O=C(CCC1CCCC1)N1CC(N(Cc2ccccn2)C(=O)Nc2ccccc2)C1,i,
CC(C)CCNC(=O)C1(C)Cn2c(ccc2-c2ccco2)C(=O)N1Cc1ccccc1 (stereo unspecified),i,
CC1(C(=O)NCc2ccccc2)Cn2c(cc3ccccc32)C(=O)N1Cc1cccc(Cl)c1 (stereo unspecified),i,
COc1ccc(C(=O)NCCn2c(C)cnc2-c2ccccc2)cn1,i,
CC(c1ccccc1)N1C(=O)c2ccccc2CC1(C)C(=O)NC1CCCCCC1 (stereo unspecified),i,
COc1ccc(C(=O)NCCc2ncc(C)n2C2CC2)cn1,i,
CCC(C)NC(=O)c1ccc2c(=O)n(C)c3nn(CC(=O)c4cccc(Cl)c4)c(=O)n3c2c1 (stereo unspecified),i,
COc1ccc2c(c1)c(CN1C[C@@H](CO)[C@H](c3nc(C)no3)C1)cn2C,i,
COC(=O)c1ccc2c(=O)[nH]c3c(C(=O)NCc4ccc5c(c4)OCO5)sc(=S)n3c2c1,i,
COc1cc(C(=O)NC(=S)Nc2cccc(NC(=O)c3ccccc3)c2)cc(OC)c1OC,i,
O=C(CCCc1nnc2n3nc(-c4ccccc4)nc3c3ccccc3n12)NC1CCN(Cc2ccccc2)CC1,i,
CCC(C)NC(=O)c1ccc2c(=O)n(Cc3ccccc3)c3nn(Cc4ccccc4F)c(=O)n3c2c1 (stereo unspecified),i,
Cn1cc(CN2CCCC(COc3ccccc3C(=O)N3CCCCC3)C2)c2ccccc21 (stereo unspecified),+,MTase-Glo counter=-2%
CC(C)CCNC(=O)C1(C)Cn2c(ccc2-c2ccco2)C(=O)N1CCc1ccc(Cl)cc1 (stereo unspecified),i,
CCCCNC(=O)C1CCc2sc(C(=O)N3CCCCC3)cc2C1 (stereo unspecified),i,
COc1cccc(N2C(=O)NC(=NC3CCCCC3)C23CCCN(CC2CCCCC2)C3)c1 (stereo unspecified),+,MTase-Glo counter=3%
CN1CCC(N2CC[C@H](c3nc4ccccc4[nH]3)C2)CC1,+,MTase-Glo counter=-2%[114 µM]
Cc1cc2c(C(C)C)c(O)c(O)c(C=O)c2c(O)c1-c1c(C)cc2c(C(C)C)c(O)c(O)c(C=O)c2c1O,+,
COC(=O)c1ncn2c1C(=O)N(c1ccc(OC)c(Cl)c1)C(C)(C(=O)NCc1ccccc1)C2 (stereo unspecified),i,
SMILES,Methyltransferases,others
CCCn1c(=O)c2cc(Cl)ccc2n2c(=O)n(Cc3ccc(Cl)cc3)nc12,i,
Cn1nc2n(Cc3ccccc3)c(=O)c3ccc(C(=O)NC4CCCC4)cc3n2c1=O,i,
CC1(C(=O)NC2CCCCCCC2)Cn2c(cc3sccc32)C(=O)N1CCN1CCCCCC1 (stereo unspecified),i,
CN1CCCC2(C1)CN(C)c1ccc(C(=O)NCC3CCCCC3)cc12 (stereo unspecified),+,MTase-Glo counter=-1%[85.7 µM]
COCCCNC(=O)C1(C)Cn2nc(-c3ccccc3)cc2C(=O)N1Cc1cccc(C)c1 (stereo unspecified),i,
CCOc1ccc(CN2C(=O)c3cc4oc(C)cc4n3CC2(C)C(=O)NC2CCCCCCC2)cc1 (stereo unspecified),i,
CC1(C(=O)NCc2ccccc2)Cn2c(ccc2-c2ccco2)C(=O)N1Cc1ccc2c(c1)OCO2 (stereo unspecified),i,
COc1cccc(N2C(=O)c3cc4occc4n3CC2(C)C(=O)NC2CCCCCCC2)c1 (stereo unspecified),i,
Cn1cc2c3c(cccc31)CN(C(=O)c1ccccc1F)CC2,+,MTase-Glo counter=-3%
CC1CCCCC1NC(=O)C1(C)Cn2c(cc3occc32)C(=O)N1CCc1ccccc1 (stereo unspecified),i,
Cc1noc2c(NCCCn3ccnc3)cc(-c3ccccn3)nc12,i,
Cc1cccc(N2CCN(C(=O)c3ccc4c(=O)[nH]c5c(C(=O)NC6CCCC6)sc(=S)n5c4c3)CC2)c1C,i,
Cc1noc2c(NC3CCN(C)CC3)cc(-c3cccs3)nc12,+,MTase-Glo counter=5%[85.7 µM]
CCCNc1cc(N2CCC(CCC(=O)NCCN3CCCCCC3)CC2)ncn1,+,MTase-Glo counter=1%
CCC(C)NC(=O)c1ccc2c(=O)n(C(C)C)c3nn(CC(=O)Nc4ccc(F)cc4)c(=O)n3c2c1 (stereo unspecified),i,
Cc1cc(C)cc(NC(=O)CSc2nnc3n(CC(C)C)c(=O)c4ccccc4n23)c1,i,
COc1ccc(C(=O)N(Cc2ccccc2)S(=O)(=O)c2ccc3c(c2)n(C)c(=O)n3C)cc1,i,
COc1ccc(-c2[nH]nc3ncc(C(=O)N4CCC(c5ccccc5)CC4)nc23)c(C)c1,+,MTase-Glo counter=-11%[85.7 µM]
Cc1cc2c(cc1S(=O)(=O)Nc1cccc(Cl)c1C)n(C)c(=O)n2C,i,
CN1C(=O)c2cc(C(=O)NCCN3CCOCC3)nn2CC1(C)C(=O)NCc1ccccc1 (stereo unspecified),i,
COc1cccc(-c2ccccc2NC(=O)C2CCN(CC=C(C)C)CC2)c1,+,MTase-Glo counter=-4%
O=C(Cn1nc2nc(Nc3ccc(F)cc3)ccn2c1=O)Nc1ccccc1,i,
Cn1c(COc2cccc(CN3CCCC3)c2Cl)nnc1C1CC(N)C1 (stereo unspecified),+,MTase-Glo counter=-5%
C[C@@H]1C(=O)O[C@H]2[C@H]1CC[C@@]1(C)C(=O)C=C[C@@](C)(O)[C@H]21,i,
COc1ccc(NS(=O)(=O)c2cc3c(cc2Cl)n(C)c(=O)n3C)cc1,i,
SMILES,Methyltransferases,others
CC/C(=C(\c1ccccc1)c1ccc(OCCN(C)C)cc1)c1ccccc1,i,
Cc1ccc(C(=O)CSc2nnc3n(C)c(=O)c4ccc(C(=O)NC5CCCCC5)cc4n23)c(C)c1,i,
C[C@@H]1C[C@H](C)CN(CCC(=O)Nc2ccc(Br)cc2)C1,i,
CC1(C(=O)NC2CCCC2)Cn2c(cc3ccccc32)C(=O)N1Cc1ccccc1 (stereo unspecified),i,
CCNc1nc2c(s1)C(c1cccc(F)c1)CC(=O)N2 (stereo unspecified),+,MTase-Glo counter=?
CCCC1=Nc2cc(C(=O)NCCCN3CCCCC3CC)ccc2Sc2ccc(C)cc21 (stereo unspecified),+,MTase-Glo counter=-1%
Cc1cc2[nH]c(=O)[nH]c2cc1S(=O)(=O)N1CCOCC1,i,
COc1ccccc1-c1ccc(C(=O)N2CCC(C(=O)Nc3ccccc3Cl)CC2)cc1,i,
CCOc1ccc(C(=O)Cn2nc3n(CC(C)C)c(=O)c4ccc(C(=O)NCC(C)C)cc4n3c2=O)cc1,i,
Cc1ccc(CN2CC(=O)N(Cc3cccc(F)c3)c3ccccc3S2(=O)=O)cc1,i,
CC(C)CCn1c(=O)c2ccc(C(=O)NCC(C)C)cc2n2c(=O)n(Cc3cccc(F)c3)nc12,i,
COc1ccc(NS(=O)(=O)c2cc3[nH]c(=O)[nH]c3cc2C)c(OC)c1,i,
